Hits are enriched below; roughly 0.44% of the tested compounds scored in any of these assays.
EPAC2 ag: agonists of human EPAC2 (RAPGEF4); EPAC2 activation, biochemical qHTS; response scale: 100% = 6.5 mM cAMP response; 360,000 tested, 0.079% active; Potency, µM (doses to about 154 µM), for the others: at the highest dose activation, most hits filed as activators; AID 720711; also: nearly all actives have a fitted effect of over 50% in size
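Compounds were added across a concentration range to EPAC2 (100 nM), RAP1B-BODIPY-GDP (250 nM) and GDP (50 uM). After 5 min at room temperature, fluorescence was recorded at 5-min intervals for 30 min.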
EPAC2 antag: EPAC2 (human) antagonism | Potency, µM (series often up to 114 µM), inactives show top-dose activity, negative = inhibition, most hits filed as inhibitors | AID 720708 | 360,000 tested, 0.18% active | EPAC2 GEF exchange of Rap1B-BODIPY-GDP, fluorescence; also: % is scaled to controls: 0 for no effect and ±100 for the full control effect; nearly all actives have a fitted effect of over 45% in size
EPAC1 ag: agonists of human EPAC1. O95398. EPAC1 agonist qHTS, biochemical assay; response scale: 100% = response to 6.5 mM cAMP. Potency, µM (series often up to 154 µM), inactives show at the top dose activation, most hits filed as activators. 360,000 tested, 0.073% active; also: nearly all actives have a fitted effect of over 60% in size
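Read-out is the fluorescence drop as BODIPY-GDP leaves Rap1B (480 nm excitation, 540 nm emission), recorded every 5 minutes over 30 minutes. Reactions held 100 nM EPAC1, 250 nM Rap1B–BODIPY-GDP and 50 uM GDP, with 6.5 mM cAMP setting full activation.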
USP1 inh: USP1/UAF1 (human) deubiquitinase inhibition; recombinant USP1/UAF1, Ub-Rhodamine cleavage fluorescence; Potency, µM (series often up to 57.1 µM), inactives show at the top dose activity change, negative = inhibition, most hits filed as inhibitors; 390,000 tested, 0.23% active; also: % is scaled to controls: 0 for no effect and ±100 for the full control effect; nearly all actives have a fitted effect of over 60% in size
Target sequence (O94782 whole entry, looked up): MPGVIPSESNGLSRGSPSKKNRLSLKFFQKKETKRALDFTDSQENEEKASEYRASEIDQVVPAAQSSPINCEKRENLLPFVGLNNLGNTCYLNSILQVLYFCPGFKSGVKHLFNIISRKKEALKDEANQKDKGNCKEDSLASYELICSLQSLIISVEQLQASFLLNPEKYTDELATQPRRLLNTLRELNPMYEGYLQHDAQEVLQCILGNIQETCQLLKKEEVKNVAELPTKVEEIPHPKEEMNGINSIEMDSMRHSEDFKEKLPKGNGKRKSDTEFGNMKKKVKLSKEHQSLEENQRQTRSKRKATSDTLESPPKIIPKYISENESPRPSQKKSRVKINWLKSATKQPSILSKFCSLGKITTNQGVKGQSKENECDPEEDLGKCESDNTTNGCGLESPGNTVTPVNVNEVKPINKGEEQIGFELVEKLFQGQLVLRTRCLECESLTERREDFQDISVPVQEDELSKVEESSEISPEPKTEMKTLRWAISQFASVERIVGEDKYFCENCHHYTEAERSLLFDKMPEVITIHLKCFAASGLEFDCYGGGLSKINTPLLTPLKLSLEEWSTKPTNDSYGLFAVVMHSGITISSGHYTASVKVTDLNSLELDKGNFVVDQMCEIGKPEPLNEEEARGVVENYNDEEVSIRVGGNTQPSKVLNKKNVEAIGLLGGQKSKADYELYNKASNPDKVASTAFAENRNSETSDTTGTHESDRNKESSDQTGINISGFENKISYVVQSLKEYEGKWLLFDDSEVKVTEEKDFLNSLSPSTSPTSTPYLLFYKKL
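High-throughput fluorogenic screen: 1nM USP1/UAF1 complex, Ub-Rho substrate 150nM final, 50mM HEPES pH 7.8 with 0.5mM EDTA, 0.1 mg/ml BSA, 1mM TCEP and 0.01% Tween-20.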
EPAC1 antag: blocks human EPAC1 exchange factor; O95398; EPAC1 GEF assay, Rap1b-BODIPY-GDP exchange fluorescence; Potency, µM (highest dose often 115 µM), without a hit: at the highest dose activity change, negative = inhibition, usual class: inhibitors; 360,000 tested, 0.14% active;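 also: plate controls were vehicle for no effect and positive control for full effect; nearly all actives have a fitted effect of over 50% in size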
Starred values were filed as active, the others as inactive; ? = inconclusive; . = not tested or not shown. Calls follow the shape of the dose curve; as a rule, active = well fitted curve in the direction sought with a large enough effect; inconclusive = small, poorly fitted or top-dose-only effect, or another doubt; inactive = no such curve, though single readings can be large; an effect the other way counts as inactive or inconclusive. Potency is read from the fitted curve at half-maximal effect.

SMILES	EPAC2 ag	EPAC2 antag	EPAC1 ag	USP1 inh	EPAC1 antag
CC(C)(C)C(=O)c1sc2nc(-c3cccs3)cc(C(F)(F)F)c2c1N	-77.6%	64.3%	4.3%	1.26µM*	26.4%
Cc1ccc(CNC(=O)c2ccc3c(c2)nc(C)n3-c2cccc(F)c2)cc1	.	.	.	-20.7%	.
CCCCN(C)CCCNC(=O)CN1C(=O)COc2ccc(S(=O)(=O)N3CCC(C)CC3)cc21	.	.	.	-25.5%	.
Cc1ccc(Oc2ccccc2NC(=O)CSCC(=O)Nc2cc(C)on2)cc1	3.7%	-6.7%	112µM*	-21.6%	-12.6%
COc1ccc(-c2cn3c(n2)sc2cc(C(=O)NCC(C)c4ccccc4)ccc23)cc1 (configuration not stated)	.	.	.	-1.8%	.
CCNc1ccc(Br)cc(C(=O)/C=C/c2c(Cl)cccc2Cl)c1=O	13.8%	2.1%	15.1%	?	?
O=C(CSc1nc(-c2ccc(F)cc2)nc2ccc(F)cc12)Nc1cccc(C(=O)O)c1	2.3%	5.4%	19.2%	-13.1%	70.8µM*
COc1ccc(NC(=O)C2CCC(N3C(=O)C4C5C=CC(C5)C4C3=O)CC2)cc1 (configuration not stated)	-3.1%	14.3%	-0.9%	-14.6%	6.8%
Cc1nn(C)c(C)c1N1C(=O)c2cccc3c(Br)ccc(c23)C1=O	-1.2%	?	-3.6%	-11.2%	2.2%
O=C1C=C(N2CCCCC2)c2ccccc2C1=O	17.0%	35.5µM*	17.4%	7.94µM*	44.7µM*
CC(=O)CCc1oc2ccccc2c1-c1ccccc1	23.2%	25.1µM*	15.7%	-0.3%	-4.9%
c1ccc2c(c1)oc1c(-c3ccc4nccn4c3)cccc12	17.7%	10µM*	15.4%	.	-3.8%
Cc1cccc(C)c1OCC(=O)Nc1ccccc1N1CCCCC1	7.1%	10µM*	-2.1%	-18.0%	1.5%
Cc1cc2ccccc2c(=O)[nH]1	3.4%	-0.1%	1.4%	-6.4%	2.7%
COc1ccc(S(=O)(=O)N2CCC(c3nnnn3-c3ccccc3)CC2)cc1OC	.	.	.	-5.2%	.
CN(C)CCCN1C(=O)c2cccc3c(Br)ccc(c23)C1=O	1.3%	0.8%	2.6%	-27.6%	8.0%
FC(F)(F)c1ccccc1Cc1c(-c2ccccc2)nc2ccc(Cl)cn12	-1.8%	-28.6%	7.7%	.	-9.0%
COC(=O)Nc1ccc(OCc2ccccc2)cc1	-0.1%	9.6%	4.2%	-11.1%	12.9%
O=C(Nc1cccc(C(F)(F)F)c1)c1ccc2nc(-c3ccco3)c(-c3ccco3)nc2c1	-28.4%	?	-30.5%	28.2µM*	35.5µM*
CSc1nc(N(C)CCO)c2sc3nc(-c4ccco4)c4c(c3c2n1)CCC4	24.8%	-14.4%	-2.6%	?	44.7µM*
CCOc1cc2c(C#N)c(N3CCCC3)nc(N)c2c(N)n1	-6.4%	-8.7%	-8.3%	-26.1%	0.3%
CCOC(=O)c1[nH]c2c(c1Cc1ccccc1)C(=O)CC(c1ccc(Cl)cc1)C2 (configuration not stated)	.	.	.	-0.3%	.
Cc1ccccc1CNC(=O)c1cnc2sc(N3CCC(C)CC3)nn2c1=O	.	.	.	1.5%	.
CC1=NCCN1S(=O)(=O)c1c(C(C)C)cc(C(C)C)cc1C(C)C	-3.7%	79.4µM*	-4.1%	-8.6%	-17.9%
Cc1nn(C)c(C)c1N1C(=O)c2cccc3c(N)ccc(c23)C1=O	100µM*	373.7%	100µM*	25.1µM*	93.9%
SMILES	EPAC2 ag	EPAC2 antag	EPAC1 ag	USP1 inh	EPAC1 antag
O=C(O)C(c1ccccc1)N1C(=O)/C(=C/c2cccs2)SC1=S (configuration not stated)	-10.9%	56.2µM*	-1.8%	-7.3%	-18.3%
COc1ccc2nc(NNC(=O)c3cc(=O)c4ccccc4o3)sc2c1	-2.2%	-6.9%	-7.7%	28.2µM*	-4.5%
CCOC(=O)c1c(-n2cnnn2)sc2c1CCCC2	1.5%	3.9%	15.3%	-19.3%	-8.5%
CCC1CCCCN1S(=O)(=O)c1cc(C(=O)Nc2ccc(C)c(F)c2)ccc1F (configuration not stated)	.	.	.	-8.4%	.
O=C(c1ccccc1)c1cccc2ccccc12	11.2%	12.6µM*	13.5%	-12.4%	-14.2%
N#C/C(=C/c1ccc(N2CCCCCC2)o1)c1cccc(F)c1	15.3%	-0.6%	12.9%	25.1µM*	-2.3%
N=C1CCC(=N)c2c1c(O)c1ccccc1c2O	29.2%	26.9%	18.2%	25.1µM*	?
CC1(C(=O)NS(=O)(=O)c2cccc(F)c2)CCN1C(=O)C1(c2ccc(Cl)cc2)CCC1 (configuration not stated)	2.6%	?	-4.0%	.	-19.4%
N#Cc1c[nH]n2c(NC3CCCCC3)c(-c3ccc(F)cc3)nc12	.	.	.	-15.2%	.
O=C(Nc1nc2c(s1)CN(Cc1ccccc1)CC2)c1cccc(S(=O)(=O)N2CCc3ccccc32)c1	18.9%	34.1%	?	28.2µM*	27.5%
O=C(Nc1ccc(S(=O)(=O)N2CCCCC2c2cccnc2)cc1)c1ccc(Br)cc1 (configuration not stated)	.	.	.	-15.1%	.
Cc1ccc(S(=O)(=O)N2CCCc3cc(NS(=O)(=O)c4cc(F)ccc4F)ccc32)cc1	.	.	.	-26.4%	.
O=C(O)CC/C(=C\c1ccc(N2CCCC2)c([N+](=O)[O-])c1)c1nc2ccccc2s1	-5.2%	18.8%	89.1µM*	-24.7%	44.7µM*
Cc1oc(-c2ccc(C(=O)NCc3ccccc3)cc2)nc1CN1CCc2ccccc21	.	.	.	-14.0%	.
CN(C)c1ccc(/C=C(/C#N)C(=O)Nc2nc3c(s2)CCN(Cc2ccccc2)C3)cc1	100µM*	89.0%	18.5%	?	3.4%
Cc1cccc(C)c1OC(=O)c1ccccc1	6.6%	50.1µM*	-0.9%	-1.9%	-8.0%
CCCN1C(=O)S/C(=C\c2ccc(N3CCOCC3)o2)C1=O	?	6.3%	?	25.1µM*	45.7%
COc1ccc(Cn2c(SCc3ccc(C(=O)NC4CCCCC4)cc3)nc3cccnc32)cc1	.	.	.	-7.8%	.
CCOc1cc(/C=N/NC(=O)c2ccc(CN3CCOCC3)cc2)ccc1OC	5.8%	-22.3%	1.8%	?	-23.2%
COc1cc(CNc2ccc(O)cc2)cc(Br)c1OCc1ccccc1	14.1%	?	17.1%	-26.9%	39.8µM*
O=C(Cn1c(=O)nc(-c2ccccc2)c2ccccc21)Nc1cccc(C(F)(F)F)c1	.	.	.	-11.1%	.
Cc1ccc(C(=O)NNc2cc(N3CCCC3)nc(N3CCCC3)n2)cc1	8.5%	-1.0%	0.0%	14.1µM*	0.2%
